Each structure is given as a SMILES string. Inconclusive results are not listed. A call without a number means that no potency is given here. Activity calls are given as the source filed them. Calls come from the whole dose curve.

The nature of this assay: p53 small molecule agonists, cell-based qHTS assay with human liver microsomes (AID 1963577).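 Note: p53 response element beta-lactamase reporter cells with liver microsomes plus NADPH.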 To be noted: HCT-116 p53RE-bla with human liver microsomes, ratio, 16 h; series mostly up to 66 µM. An excerpt: National Center for Advancing Translational Sciences [NCATS]
Division of Preclinical Innovation [DPI]
U.S. Environmental Protection Agency [EPA]
National Institutes of Environmental Health Sciences [NIEHS]
National Toxicology Program [NTP]
U.S. Food and Drug Administration [FDA]
p53, a tumor suppressor protein, is activated following cellular insult, including DNA damage and other cellular stresses. The activation of p53 regulates cell fate by inducing DNA repair, cell cycle arrest, apoptosis, or cellular senescence. The activation of p53, therefore, is a good indicator of DNA damage and other cellular stresses. […] The activation of the reporter gene under culture conditions can be detected by fluorescence intensity.
Tox21 Assay Protocol Summary:
The p53RE-bla cells were dispensed at 4,000cells/3ul/well in 1536-well black-clear bottom plates. After the assay plates were incubated at 37 C, 5% CO2 incubator for 5 hours, 23 nL of compounds dissolved in DMSO, positive controls or DMSO only was transferred to the assay plate. Following compound addition, 3 uL of human liver microsomes (XenoTech, Kansas City, KS) at final concentration of 0.5 mg/mL and 1uL of Beta-Nicotinamide adenine dinucleotide 2-phosphate (NADPH) at final concentration of 0.5 mg/mL were transferred to the assay plate. The plates were incubated at 37 C for 16 hours. 1 uL of LiveBLAzer detection mixture was added to each well and the plates were incubated at room temperature in the dark for 2 h.
In the case of `Cc1cccc2nccnc12`, the Potency result was “inactive”.
Same read-out and setting: as for `O=C1C(CCS(=O)c2ccccc2)C(=O)N(c2ccccc2)N1c1ccccc1` (stereo not given), the entry is “inactive”; as for `O=C1OCc2ccccc21`, “inactive”; as for `O=C(CCCN1CCC(O)(c2ccc(Br)cc2)CC1)c1ccc(F)cc1`, “inactive”.
On the same count and under the same terms, as for `CN(C)[C@@H]1C(=O)C(C(=O)NCN2CCCC2)=C(O)[C@@]2(O)C(=O)C3=C(O)c4c(O)cccc4[C@@](C)(O)C3C[C@@H]12` (stereo not given in full), the entry is “inactive”; as for `CCOC(=O)/C=C/C(=O)O`, “inactive”; as for `Cc1cn([C@@H]2O[C@H](CO)[C@@H](O)[C@@H]2F)c(=O)[nH]c1=O`, “inactive”.
On the same count and under the same terms, as for `c1ccc(CC2=NCCN2)cc1`, the entry is “inactive”.
Regarding `C[C@H](CCC(=O)NCC(=O)O)[C@H]1CC[C@H]2[C@@H]3[C@H](O)C[C@@H]4C[C@H](O)CC[C@]4(C)[C@H]3C[C@H](O)[C@]12C`, the Potency entry is “inactive”.
Consider `O=Cc1ccc(F)c(Br)c1`, for which the Potency entry was “inactive”.
The same measure, in the same setting: as for `CC(C(=O)O)c1ccc(C(=O)c2ccccc2)s1` (stereo not given), the entry is “inactive”.
Consider `CC[C@@H](N)CO`, for which the Potency entry was “inactive”.
As for `CC(=O)Nc1ccc(C)cc1C`, the Potency entry was “inactive”.
Same read-out and setting: as for `CCN(CC)c1cccc(C)c1`, the entry is “inactive”.
Turning to `CN1CCC(=C2c3ccccc3CC(=O)c3sccc32)CC1`, the Potency entry was “inactive”.
`CC(=O)OC[C@H]1O[C@@H](n2ncc(=O)[nH]c2=O)[C@H](OC(C)=O)[C@@H]1OC(C)=O`: the Potency result is “inactive”.
Same read-out and setting: next, `O=C1OCCN1/N=C/c1ccc([N+](=O)[O-])o1`: “inactive”; `CC(=O)NCCCCCC(=O)O`: “inactive”.
`CNC(=O)c1ccccc1Sc1ccc2c(/C=C/c3ccccn3)n[nH]c2c1`: the Potency entry is “inactive”.
Still for that read-out and setting: as for `CC/C=C\CCOC(=O)c1ccccc1`, the entry is “inactive”.
Same read-out and setting: next, `CCC(CO)(CO)[N+](=O)[O-]`: “inactive”; `Cc1cccc(C)c1C`: “inactive”; `CC/C=C\CCOC(=O)c1ccccc1O`: “inactive”.
Regarding `Oc1ccc(-c2ccc(O)cc2)cc1`, the Potency result is “inactive”.
The same measure, in the same setting: as for `CC1(C)OC[C@@H](COC(=O)CCc2ccc(OC[C@@H](O)CNCCNC(=O)N3CCOCC3)cc2)O1`, the entry is “inactive”.
Same read-out and setting: next, `Nc1cccc2c(=O)[nH][nH]c(=O)c12`: “inactive”.
On the same count and under the same terms, next, `O=C(O)c1ccncc1`: “inactive”.
With `CCOC(=O)C1=C(C)NC(C)=C(C(=O)OC)C1c1cccc(Cl)c1Cl` (stereo not given), the Potency entry is “inactive”.
With `[Cl][Sc]([Cl])[Cl]`, the Potency entry is “inactive”.
Same read-out and setting: as for `CC(N)C12CC3CC(CC(C3)C1)C2` (stereo not given), the entry is “inactive”; as for `CC1=CCC(=C(C)C)CC1`, “inactive”.
With `O=C(CCN1CCN2CCCC2C1)N1c2ccccc2Sc2ccc(Cl)cc21` (stereo not given), the activation was -1.04% [at 13.5 µM] (inactive).
In the case of `CCOC(=O)C(=O)c1csc(NC=O)n1`, the Potency result is “inactive”.
Take `C[C@H](N)[C@H](O)c1cccc(O)c1`: the Potency entry was “inactive”.
Still for that read-out and setting: next, `COc1ccc(-c2coc3cc(O)ccc3c2=O)cc1`: “inactive”; `COC(=O)CC#N`: “inactive”; `CNCc1ccccc1`: “inactive”.
Turning to `COc1cc(C(C)C)ccc1C`, the activation was -9.12% [at 13.5 µM] (inactive).
`CC(C)CC(C)CC(C)CC(C)COC(=O)c1ccccc1C(=O)OCC(C)CC(C)CC(C)CC(C)C` (stereo not given): the Potency entry is “inactive”.
On the same count and under the same terms, next, `C=CC(=O)OCC(O)COc1ccccc1` (stereo not given): “inactive”.

For the origin of these results see PubChem BioAssay (Tox21).
